For eight compounds, growth results are on record in PubChem BioAssay (NCI).

The panel holds about 83,000 compounds, 20% with a hit somewhere; the sample as a whole holds those more often.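 Activity criterion: percent growth below 10, measured after cells in 96-well plates were exposed to a single compound concentration for 48 hours.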 A number with no mark means an inactive call. Activity calls are given as the source filed them.

Among the test systems are NCI-H23 lung; NCI-H226 lung; NCI-H322M lung; HOP-62 NSCLC; NCI-H460 lung; 786-0 renal; DU-145 prostate; MDA-MB-231 breast; SF-268 CNS; SNB-19 CNS; UACC-62 melanoma; SK-MEL-28 melanoma; SN12C renal; UO-31 renal; OVCAR-5 ovarian; OVCAR-3 ovarian; NCI/ADR-RES ovarian; MDA-MB-435 melanoma; MCF7 breast; KM12 colon.
Test in all cases: NCI-60 one-dose screen, 48 h (100 = growth as untreated, 0 = no growth, -100 = all killed)
Holding throughout (conditions): 10 µM unless noted

For `Cc1cc(CCl)c(C)cc1CCl`, the growth in the assay with NCI-H23 lung is 55.4%; in the assay on NCI-H226 lung, 83.3%; in the assay on NCI-H322M lung, 15%; with HOP-62 NSCLC it was 15.3%; with NCI-H460 lung it was 4.86% (active); in the assay with 786-0 renal, 36.9%. In addition, the growth with DU-145 prostate is 1.11% (active); in the assay with MDA-MB-231 breast, 108%; in the assay with SF-268 CNS it was 41.9%; with SNB-19 CNS, 51%; in the assay with UACC-62 melanoma, 60.6%; with SK-MEL-28 melanoma, 77.7%. For the same compound, the growth in the assay on SN12C renal was 30.9%; in the assay with UO-31 renal, 33.9%; with OVCAR-5 ovarian it was 141%; with OVCAR-3 ovarian, 2.57% (active); with NCI/ADR-RES ovarian, 62%; with MDA-MB-435 melanoma it was 76.5%. For the same compound, the growth in the assay on MCF7 breast was 7.03% (active); in the assay on KM12 colon, -43.7% (active).
Consider `O=C(c1cccs1)C1NO[N+]([O-])=C1c1cccs1` (stereo not drawn), for which the growth in the assay on NCI-H23 lung was 4.55% (active); with NCI-H226 lung it was -0.733% (active); in the assay on NCI-H322M lung, 110%; with HOP-62 NSCLC it was 89.6%; in the assay with NCI-H460 lung it was 82.3%; in the assay on 786-0 renal it was 0.474% (active). Besides, the growth with DU-145 prostate was 120%; in the assay on MDA-MB-231 breast, 86.2%; with SF-268 CNS it was 109%; in the assay with SNB-19 CNS, 103%; with UACC-62 melanoma it was 88.7%; in the assay with SK-MEL-28 melanoma it was 65.8%. Also, the growth in the assay on SN12C renal was 73.4%; in the assay with UO-31 renal it was -83.3% (active); in the assay on OVCAR-5 ovarian, 114%; with OVCAR-3 ovarian, -10.4% (active); with NCI/ADR-RES ovarian it was 47.5%; in the assay on MDA-MB-435 melanoma, 72.9%. For the same compound, the growth in the assay on MCF7 breast was 81.8%; in the assay on KM12 colon it was 74.8%.
In the case of `CC(C)(NC(=O)c1nn(CCCCCF)c2ccccc12)c1ccccc1`, the growth in the assay on NCI-H23 lung was 101%; with NCI-H226 lung it was 80.2%; in the assay with NCI-H322M lung, 105%; in the assay with HOP-62 NSCLC, 94.2%; with NCI-H460 lung, 102%; in the assay with 786-0 renal, 89.3%. Further, the growth in the assay with DU-145 prostate was 102%; with MDA-MB-231 breast it was 98.1%; in the assay on SF-268 CNS, 96%; in the assay with SNB-19 CNS it was 106%; with UACC-62 melanoma, 75.4%; in the assay on SK-MEL-28 melanoma it was 111%. In addition, the growth in the assay with SN12C renal is 101%; in the assay on UO-31 renal, 76.3%; in the assay with OVCAR-5 ovarian it was 103%; in the assay with OVCAR-3 ovarian, 105%; in the assay with NCI/ADR-RES ovarian, 92.8%; in the assay on MDA-MB-435 melanoma it was 103%. The growth in the assay with MCF7 breast was 98.3%; in the assay on KM12 colon, 107%.
As for `COc1ccccc1N1CCN(CCc2c[nH]c3cc4c(cc23)OCO4)CC1`, the growth in the assay on NCI-H23 lung was 71.9%; with NCI-H226 lung it was 79.3%; in the assay on NCI-H322M lung it was 72.1%; in the assay with HOP-62 NSCLC it was 63.2%; with NCI-H460 lung, 51.6%; with 786-0 renal, 79%. The growth with DU-145 prostate is 103%; with MDA-MB-231 breast, 79.8%; in the assay on SF-268 CNS, 91.6%; in the assay on SNB-19 CNS, 79.6%; in the assay with UACC-62 melanoma, 69.2%; with SK-MEL-28 melanoma, 94.2%. In addition, the growth was 68.4% in the assay with SN12C renal; 33.2% in the assay with UO-31 renal; 60.2% in the assay with OVCAR-5 ovarian; 91.2% in the assay on OVCAR-3 ovarian; 86% in the assay with NCI/ADR-RES ovarian; 78% in the assay on MDA-MB-435 melanoma. Further, the growth in the assay with MCF7 breast is 78.7%; with KM12 colon, 84%.
In the case of `CCN(CC)CCOc1c(C(C)C)cccc1C(C)C`, the growth was 104% with NCI-H23 lung; 111% in the assay on NCI-H226 lung; 88.3% in the assay on NCI-H322M lung; 96.7% in the assay with HOP-62 NSCLC; 112% with NCI-H460 lung; 99.6% in the assay on 786-0 renal. Besides, the growth is 109% in the assay on MDA-MB-231 breast; 107% in the assay on SF-268 CNS; 106% with SNB-19 CNS; 99.5% in the assay on UACC-62 melanoma; 92.1% in the assay with SK-MEL-28 melanoma; 105% in the assay on SN12C renal. In addition, the growth in the assay with UO-31 renal is 94.4%; in the assay on OVCAR-5 ovarian, 90.6%; with OVCAR-3 ovarian it was 107%; in the assay with NCI/ADR-RES ovarian, 101%; with MDA-MB-435 melanoma, 114%; with MCF7 breast, 94.2%. Further, the growth in the assay on KM12 colon was 99.3%.
For `CC(=O)N(C)C1=Nc2ccc(Cl)cc2C(c2ccccc2)=[N+]([O-])C1`, the growth is 101% in the assay on NCI-H23 lung; 105% with NCI-H226 lung; 82.6% in the assay on NCI-H322M lung; 96.3% in the assay with HOP-62 NSCLC; 111% with NCI-H460 lung; 110% in the assay on 786-0 renal. Further, the growth was 115% in the assay on DU-145 prostate; 109% with MDA-MB-231 breast; 105% in the assay on SF-268 CNS; 96.3% with SNB-19 CNS; 93.7% in the assay on UACC-62 melanoma; 124% in the assay with SK-MEL-28 melanoma. Also, the growth is 97.2% in the assay on SN12C renal; 80.7% in the assay on UO-31 renal; 102% in the assay with OVCAR-5 ovarian; 117% with OVCAR-3 ovarian; 111% in the assay with NCI/ADR-RES ovarian; 111% with MDA-MB-435 melanoma. Also, the growth with MCF7 breast was 104%; in the assay on KM12 colon it was 107%.
Consider `COc1ccc(C(c2ccc(OC)cc2)C(Cl)(Cl)Cl)cc1`, for which the growth in the assay with NCI-H23 lung is 81.9%; in the assay on NCI-H226 lung, 96.9%; in the assay on NCI-H322M lung, 106%; in the assay on HOP-62 NSCLC, 83.1%; in the assay with NCI-H460 lung, 91.8%; in the assay with 786-0 renal, 74.4%. The growth with DU-145 prostate was 107%; in the assay on MDA-MB-231 breast, 93%; with SF-268 CNS, 88.6%; in the assay with SNB-19 CNS, 84%; in the assay on UACC-62 melanoma it was 84.7%; in the assay with SK-MEL-28 melanoma it was 103%. In addition, the growth with SN12C renal was 97.8%; in the assay with UO-31 renal it was 53.4%; with OVCAR-5 ovarian it was 91.9%; in the assay on NCI/ADR-RES ovarian it was 89.6%; in the assay on MDA-MB-435 melanoma it was 72.4%; in the assay on MCF7 breast, 92.6%. In the assay on KM12 colon, the growth is 83.8%.
On to `C[C@]12CCc3sc(-c4ccc(Cl)cc4)nc3C1=CC[C@@H]1[C@@H]2CC[C@]2(C)C(=O)CC[C@@H]12`, for which the growth with NCI-H23 lung was 71.3%; in the assay on NCI-H226 lung it was 84.3%; with NCI-H322M lung, 82.6%; in the assay on HOP-62 NSCLC, 66%; with NCI-H460 lung, 72.5%; in the assay on 786-0 renal, 53.4%. Further, the growth was 43.6% with DU-145 prostate; 64.3% in the assay on MDA-MB-231 breast; 64.4% with SF-268 CNS; 56.2% in the assay with SNB-19 CNS; 51.1% in the assay on UACC-62 melanoma; 63.1% in the assay with SK-MEL-28 melanoma. Further, the growth with SN12C renal is 65.9%; in the assay on UO-31 renal, 47.3%; in the assay with OVCAR-5 ovarian it was 98.2%; in the assay on OVCAR-3 ovarian, 27.2%; in the assay on NCI/ADR-RES ovarian it was 81.6%; in the assay with MDA-MB-435 melanoma, 75.7%. Further, the results for the growth in the assay with MCF7 breast and with KM12 colon were 24.4% and 66.8%, respectively.
